Assay results published in PubChem BioAssay.
Records with an inconclusive call do not appear. Active and inactive are the calls of the source.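 How the source made its calls, unless noted: active means response below a set limit, under 55% cells CD8-positive and vesicle-bound, and CD8 cells' 90th-percentile brightness under 279; inactive means the rest.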

What was measured:
[1] = rapamycin-like changes in RPL19A-GFP expression – cell-based, S. cerevisiae, multiplex flow cytometry, primary screen (AID 1862; in the data active means percent of DMSO control GFP below about 86%;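 further: lower values mimic rapamycin by blocking the RPL19A rise seen in DMSO cells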); conditions: S. cerevisiae RPL19A-GFP strain, flow cytometry fluorescence, 3 h; at 10 µM; stronger effect = lower value
[2] = TOR pathway GLN3 branch reporter MEP2-GFP changes – S. cerevisiae, multiplex flow cytometry, primary screen (AID 1867;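 active means GFP response, as percent of the DMSO control, above the screen-wide mean plus 3 SD, about 139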;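 further: median GFP channel fluorescence of barcode-gated MEP2-GFP cells measured by flow cytometry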); conditions: S. cerevisiae MEP2-GFP strain, 3 h, at 10 µM, stronger effect = higher value, 100% means same as DMSO wells
[3] = TOR pathway RTG branch CIT2 reporter changes – S. cerevisiae, GFP fusion, multiplex flow cytometry, primary screen (AID 1870;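 active means percent response above a set limit, the screen-wide mean plus 3 SD, cut at about 130% in these data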;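 further: barcoded CIT2-GFP strain pooled with four other GFP strains with rapamycin as positive control; median GFP fluorescence per well over plate mean of DMSO wells so 100% = DMSO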); conditions: S. cerevisiae CIT2-GFP expression, 3 h, at 10 µM, stronger effect = higher value
[4] = TOR pathway LAP4-GFP level changes – S. cerevisiae, multiplex flow cytometry, primary screen (AID 1873;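 active means GFP signal, as percent of the solvent control, above the screen mean plus 3 SD, about 149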); conditions: S. cerevisiae LAP4-GFP expression, 3 h, at 10 µM, stronger effect = higher value
[5] = yeast AGP1-GFP level changes, GLN3 branch – cell-based, multiplex flow cytometry, S. cerevisiae, primary screen (AID 1887;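 active means GFP signal above the screen-wide mean plus 3 SD, that is over about 124.5% of the solvent control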;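 further: AGP1-GFP fusion strain of S. cerevisiae within a five-strain barcoded multiplex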); conditions: 3 h, at 10 µM, stronger effect = higher value
[6] = reduced mouse 2C T cell binding to pMHC/ICAM-1 vesicles – MLPCN validation set, flow cytometry, LFA-1/ICAM-1 modulator project, pilot screen (AID 2523); conditions: 2C mouse CD8+ T cells, at 7 µM, stronger effect = lower value; double positive events: measured here: CD8+/vesicle+ event percentage;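 on vesicle binding response: mean PE anti-B7-1 fluorescence of CD8+ cells relative to row control; 100% = QL9-loaded vesicles with DMSO vehicle in the same plate row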
[7] = molecular target: Integrin beta-1 (Homo sapiens) + Integrin alpha-4 (Homo sapiens) (UniProt P13612+P05556); experiment: alpha4beta1 integrin LIBS antibody binding reduction – U937 cells, HUTS-21 mAb, flow cytometry, validation set, VLA-4 allosteric modulator project, pilot screen (AID 2674;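 active means inhibition above 50%, about 3 SD of the validation set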;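 further: antibody binding induced by the VLA-4 ligand LDV present at three times its Kd; 0% = LDV ligand with antibody and no compound and 100% = antibody without LDV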); conditions: HUTS-21 LIBS mAb binding, at 6.7 µM, stronger effect = higher value, binding induced by LDV ligand
[8] = calorie-restriction mimetic ROS inhibitors, yeast – validation compound set, pilot screen (AID 2706;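 active means superoxide response below 65% of plate, a cut near 3 SD across the whole screen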;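 further: yeast exposed to compound for one week at 30 degrees C before staining; 100% = mean of all compound wells on the same plate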); conditions: S. cerevisiae aging, superoxide DHE fluorescence; at 10 µM; stronger effect = lower value
[9] = molecular target: Beta-adrenergic receptor kinase 1 (Homo sapiens) (UniProt P25098); experiment: GRK2 binders displacing RNA aptamer, biochemical, validation, human GRK2, bead flow cytometry (AID 488806;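 active means aptamer binding inhibition above 30%, about 3 SD of noise from non-fluorescent compounds; inactive means inhibition at or below 30%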); conditions: bead-bound GRK2, FAM-aptamer displacement, at 10 µM, stronger effect = higher value
[10] = molecular target: Beta-2 adrenergic receptor (Homo sapiens) (UniProt P07550); experiment: agonist-induced loss of surface beta2AR – cell-based, FAP fluorogen, flow cytometry, validation set, pilot screen (AID 504459;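 active means percent response above 42, roughly 3 SD of non-fluorescent test compounds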;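 further: agonist-driven loss of surface beta2AR via internalization measured by FAP dye flow cytometry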); conditions: Am2.2-beta2AR cells, at 10 µM, stronger effect = higher value
[11] = molecular target: AP-2 complex subunit beta (Homo sapiens) (UniProt P63010); experiment: beta-arrestin/AP2 interaction blockers – biochemical, validation set, GST-AP2 beads, flow cytometry, pilot screen (AID 504541;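 active means inhibition above 54%, about 3 SD of non-fluorescent compounds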;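 further: AP2 carries R879A mutation and is captured from E. coli lysate; bead-bound FITC arrestin peptide fluorescence measuring arrestin peptide binding to AP2; 0% = DMSO wells and 100% = excess unlabeled arrestin peptide control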); conditions: FITC arrestin peptide, at 10 µM, stronger effect = higher value, AP2 beta2 appendage fragment, R879A mutant
[12] = cytosolic pH regulators acting via V-ATPase – S. cerevisiae, pHLuorin, HTS validation (AID 504600; in the data active means response above about 15%;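 further: plate controls were DMSO for no effect and reference compound for full effect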); conditions: V-ATPase proton transport, at 10 µM, stronger effect = higher value
[13] = tested on: anti-desmoglein-3 scFv antibody binding to human DSG3; experiment: blockers of pathogenic pemphigus antibody–desmoglein-3 binding – biochemical, validation compound set, bead-based, flow cytometry, pilot screen (AID 588368;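 active means binding below the plate cutoff, the plate median minus 3 SD, with a reading above zero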;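 further: signal is the median channel fluorescence of bead-bound GFP antibody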); conditions: Protein G beads, DSG3-Fc, scFv-GFP binding, at 10 µM, stronger effect = lower value
[14] = Nile Red efflux blockade in pump-expressing yeast – validation compound set, multiplex, phenotypic, pilot screen (AID 588506;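 active means efflux inhibition above 0.42, the validation set average plus 4 SD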;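 further: Nile Red retained in cells so higher fluorescence means more efflux inhibition; 0 = negative control wells and 1 = enniatin B 25 µM full block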); conditions: S. cerevisiae pump-expressing triplex, Nile Red efflux flow cytometry; at 10 µM; stronger effect = higher value; the pumps come from Candida albicans
[15] = molecular target: ATP-binding cassette sub-family B member 6 (Homo sapiens) (UniProt Q9NP58); experiment: blockers of ABCB6-driven porphyrin uptake – K562-ABCB6 cells, flow cytometry, validation set, pilot screen (AID 588550;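 active means inhibition above the screen-wide mean plus 3 SD, about 51%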;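 further: 0% = DMSO wells and 100% = benzethonium chloride 70 µM positive control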); conditions: K562-ABCB6 porphyrin accumulation, 1 h, at 10 µM, stronger effect = higher value
[16] = AML differentiation inducers, ER-HoxA9 marrow cells – cell-based, GFP/MAC1 double positive, flow cytometry, validation set, primary screen (AID 588685;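 active means differentiation response of at least 50%, scaled between solvent and reference control, from cells with both markers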;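 further: compound exposure lasts four days before antibody staining and flow analysis; 0% = DMSO wells and 100% = 5 µM fulvestrant positive control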); conditions: stronger effect = higher value, normalized: vehicle 0, fulvestrant 100
[17] = hit retest on RPL19A-GFP reporter strain – cell-based, S. cerevisiae, flow cytometry, cherry picks, mother/daughter gates, confirmation (AID 2270;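 active means GFP response below 50% of the DMSO control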); conditions: 3 h, at 10 µM, stronger effect = lower value, 100 = same GFP as DMSO wells
[18] = yeast TOR pathway reporter LAP4-GFP change – cell-based, cherry picks, flow cytometry, mother/daughter gates, confirmation (AID 2271;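 active means GFP response above 150% of the DMSO control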;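 further: ratio of sample to DMSO plate mean so 100% equals DMSO level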); conditions: S. cerevisiae LAP4-GFP strain, 3 h, at 10 µM, stronger effect = higher value, 100 means same as DMSO control
[19] = TOR pathway reporter MEP2-GFP, retest of hits – S. cerevisiae, flow cytometry GFP, cherry picks, confirmation (AID 2272;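 active means GFP response above 150% of the DMSO control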;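 further: ratio of well signal to plate DMSO mean so 100% equals DMSO level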); conditions: S. cerevisiae MEP2-GFP strain, 3 h, at 10 µM, stronger effect = higher value
[20] = TOR pathway CIT2 reporter hit retest – S. cerevisiae, GFP fusion, cherry picks, mother/daughter gates, confirmation (AID 2274;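 active means GFP response above 150% of the DMSO level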); conditions: S. cerevisiae CIT2-GFP strain, flow cytometry, 3 h, at 10 µM, stronger effect = higher value
[21] = measured here: daughter cell gate
[22] = measured here: mother cell gate

Chain of ATP-binding cassette sub-family B member 6 (Homo sapiens) (Q9NP58 whole entry, looked up): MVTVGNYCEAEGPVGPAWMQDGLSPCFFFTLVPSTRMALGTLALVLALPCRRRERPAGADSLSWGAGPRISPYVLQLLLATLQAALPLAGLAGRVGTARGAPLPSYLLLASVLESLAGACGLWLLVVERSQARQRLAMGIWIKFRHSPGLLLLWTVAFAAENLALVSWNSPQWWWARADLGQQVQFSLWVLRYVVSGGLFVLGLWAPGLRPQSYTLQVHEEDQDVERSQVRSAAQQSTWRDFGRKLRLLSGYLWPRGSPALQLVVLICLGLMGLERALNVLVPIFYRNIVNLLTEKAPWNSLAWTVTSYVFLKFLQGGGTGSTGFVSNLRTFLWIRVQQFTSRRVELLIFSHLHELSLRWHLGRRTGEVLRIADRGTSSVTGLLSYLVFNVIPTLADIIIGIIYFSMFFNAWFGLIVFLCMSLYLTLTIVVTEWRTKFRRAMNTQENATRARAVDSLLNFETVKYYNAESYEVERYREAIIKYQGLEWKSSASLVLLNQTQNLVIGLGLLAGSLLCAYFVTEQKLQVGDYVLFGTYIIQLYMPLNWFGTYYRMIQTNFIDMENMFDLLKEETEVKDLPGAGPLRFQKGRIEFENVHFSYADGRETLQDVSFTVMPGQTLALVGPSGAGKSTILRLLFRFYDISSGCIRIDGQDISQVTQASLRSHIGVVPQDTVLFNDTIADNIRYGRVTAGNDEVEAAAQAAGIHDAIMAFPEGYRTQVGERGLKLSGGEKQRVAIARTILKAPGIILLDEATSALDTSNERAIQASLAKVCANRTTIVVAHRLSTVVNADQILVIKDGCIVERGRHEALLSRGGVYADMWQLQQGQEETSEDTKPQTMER
Chain of AP-2 complex subunit beta (Homo sapiens) (P63010 whole entry, looked up, the tested form may be a part, one chain of several): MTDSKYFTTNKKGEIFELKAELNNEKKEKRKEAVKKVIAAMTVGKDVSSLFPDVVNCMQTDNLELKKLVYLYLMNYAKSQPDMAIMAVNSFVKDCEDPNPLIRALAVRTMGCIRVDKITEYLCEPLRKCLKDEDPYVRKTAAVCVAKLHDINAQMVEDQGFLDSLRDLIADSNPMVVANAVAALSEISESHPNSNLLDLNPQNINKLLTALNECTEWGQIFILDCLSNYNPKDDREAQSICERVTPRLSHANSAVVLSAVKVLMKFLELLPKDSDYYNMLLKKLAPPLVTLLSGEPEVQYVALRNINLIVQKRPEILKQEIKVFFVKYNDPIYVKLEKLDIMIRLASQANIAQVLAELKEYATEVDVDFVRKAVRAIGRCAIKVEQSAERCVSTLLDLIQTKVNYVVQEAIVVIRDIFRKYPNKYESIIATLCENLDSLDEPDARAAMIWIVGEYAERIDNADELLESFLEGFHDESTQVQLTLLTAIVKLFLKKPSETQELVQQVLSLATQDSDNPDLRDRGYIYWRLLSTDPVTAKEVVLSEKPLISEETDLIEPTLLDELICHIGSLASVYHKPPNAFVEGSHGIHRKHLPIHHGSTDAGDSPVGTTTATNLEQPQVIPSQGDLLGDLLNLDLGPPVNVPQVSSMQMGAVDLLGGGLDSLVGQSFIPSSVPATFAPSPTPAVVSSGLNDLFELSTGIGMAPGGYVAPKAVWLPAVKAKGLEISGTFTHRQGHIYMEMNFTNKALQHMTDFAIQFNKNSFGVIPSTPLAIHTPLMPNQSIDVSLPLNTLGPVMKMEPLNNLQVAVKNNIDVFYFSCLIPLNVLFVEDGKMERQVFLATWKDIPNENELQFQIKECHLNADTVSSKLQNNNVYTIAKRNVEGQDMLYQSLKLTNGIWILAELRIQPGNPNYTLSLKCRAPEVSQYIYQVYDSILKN
Chain of Integrin beta-1 (Homo sapiens) + Integrin alpha-4 (Homo sapiens) (P05556 whole entry, looked up): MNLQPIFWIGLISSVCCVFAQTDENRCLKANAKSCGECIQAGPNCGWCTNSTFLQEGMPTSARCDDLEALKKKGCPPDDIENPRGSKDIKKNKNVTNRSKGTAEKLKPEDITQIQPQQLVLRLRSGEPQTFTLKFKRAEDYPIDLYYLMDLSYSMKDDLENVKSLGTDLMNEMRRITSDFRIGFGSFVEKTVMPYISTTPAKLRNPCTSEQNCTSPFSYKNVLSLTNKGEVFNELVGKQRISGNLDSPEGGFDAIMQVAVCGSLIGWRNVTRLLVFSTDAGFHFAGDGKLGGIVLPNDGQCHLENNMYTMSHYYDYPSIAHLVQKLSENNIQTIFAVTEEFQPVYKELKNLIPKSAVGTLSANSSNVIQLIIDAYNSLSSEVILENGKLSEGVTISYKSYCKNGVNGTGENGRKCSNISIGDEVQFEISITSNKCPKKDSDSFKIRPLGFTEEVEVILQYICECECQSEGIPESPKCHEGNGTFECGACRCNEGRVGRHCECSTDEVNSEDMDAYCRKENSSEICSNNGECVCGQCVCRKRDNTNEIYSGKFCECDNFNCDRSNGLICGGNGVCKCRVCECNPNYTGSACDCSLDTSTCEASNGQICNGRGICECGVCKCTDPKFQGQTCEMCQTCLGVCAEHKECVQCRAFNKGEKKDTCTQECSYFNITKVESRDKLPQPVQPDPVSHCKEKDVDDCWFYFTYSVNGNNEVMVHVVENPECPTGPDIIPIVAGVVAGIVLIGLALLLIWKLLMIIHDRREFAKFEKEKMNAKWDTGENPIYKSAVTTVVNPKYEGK
Chain of Integrin beta-1 (Homo sapiens) + Integrin alpha-4 (Homo sapiens) (P13612 whole entry, looked up): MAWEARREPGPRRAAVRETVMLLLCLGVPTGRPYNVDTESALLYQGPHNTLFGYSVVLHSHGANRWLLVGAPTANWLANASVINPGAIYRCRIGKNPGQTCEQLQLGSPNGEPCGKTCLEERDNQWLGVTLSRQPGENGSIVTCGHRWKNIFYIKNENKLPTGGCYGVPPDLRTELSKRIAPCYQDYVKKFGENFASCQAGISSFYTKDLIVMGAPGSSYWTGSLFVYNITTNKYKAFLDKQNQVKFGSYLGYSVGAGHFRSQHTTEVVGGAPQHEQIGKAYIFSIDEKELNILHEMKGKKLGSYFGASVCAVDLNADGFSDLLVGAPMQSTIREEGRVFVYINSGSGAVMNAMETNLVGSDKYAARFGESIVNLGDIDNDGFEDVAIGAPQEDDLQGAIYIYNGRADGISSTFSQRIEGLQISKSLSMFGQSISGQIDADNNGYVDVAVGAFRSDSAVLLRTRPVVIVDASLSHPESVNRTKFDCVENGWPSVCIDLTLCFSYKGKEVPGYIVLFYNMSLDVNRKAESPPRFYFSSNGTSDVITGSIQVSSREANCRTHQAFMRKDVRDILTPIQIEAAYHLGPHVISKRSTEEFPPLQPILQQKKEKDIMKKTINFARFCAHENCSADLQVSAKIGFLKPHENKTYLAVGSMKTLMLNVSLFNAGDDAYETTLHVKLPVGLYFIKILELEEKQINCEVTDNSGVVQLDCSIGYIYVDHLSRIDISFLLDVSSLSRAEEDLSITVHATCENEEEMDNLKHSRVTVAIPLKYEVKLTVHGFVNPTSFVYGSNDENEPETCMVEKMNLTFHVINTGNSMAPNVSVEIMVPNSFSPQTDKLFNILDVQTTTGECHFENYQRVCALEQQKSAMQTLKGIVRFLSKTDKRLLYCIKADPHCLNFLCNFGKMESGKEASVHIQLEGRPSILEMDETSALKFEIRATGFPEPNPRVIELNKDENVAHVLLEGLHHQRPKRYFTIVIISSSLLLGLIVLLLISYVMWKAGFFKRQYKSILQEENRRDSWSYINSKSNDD
Chain of Beta-adrenergic receptor kinase 1 (Homo sapiens) (P25098 whole entry, looked up): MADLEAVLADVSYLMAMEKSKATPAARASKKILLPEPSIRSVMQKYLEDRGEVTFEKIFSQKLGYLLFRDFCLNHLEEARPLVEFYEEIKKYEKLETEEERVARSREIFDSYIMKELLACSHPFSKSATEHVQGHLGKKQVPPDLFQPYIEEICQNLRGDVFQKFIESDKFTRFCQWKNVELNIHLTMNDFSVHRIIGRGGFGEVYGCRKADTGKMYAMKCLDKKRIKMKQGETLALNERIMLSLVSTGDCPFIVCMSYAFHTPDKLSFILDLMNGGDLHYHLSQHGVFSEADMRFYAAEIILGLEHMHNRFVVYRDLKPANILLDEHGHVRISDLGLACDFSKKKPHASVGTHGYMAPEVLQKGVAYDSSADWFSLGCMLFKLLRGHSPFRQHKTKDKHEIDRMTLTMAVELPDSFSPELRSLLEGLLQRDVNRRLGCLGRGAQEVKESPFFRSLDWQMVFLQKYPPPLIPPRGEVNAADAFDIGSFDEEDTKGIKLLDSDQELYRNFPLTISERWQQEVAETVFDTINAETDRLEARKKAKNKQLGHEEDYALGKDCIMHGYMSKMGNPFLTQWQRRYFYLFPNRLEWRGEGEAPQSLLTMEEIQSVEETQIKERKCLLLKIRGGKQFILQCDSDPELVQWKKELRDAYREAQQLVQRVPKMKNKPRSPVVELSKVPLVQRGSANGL
Chain of Beta-2 adrenergic receptor (Homo sapiens) (P07550 whole entry, looked up): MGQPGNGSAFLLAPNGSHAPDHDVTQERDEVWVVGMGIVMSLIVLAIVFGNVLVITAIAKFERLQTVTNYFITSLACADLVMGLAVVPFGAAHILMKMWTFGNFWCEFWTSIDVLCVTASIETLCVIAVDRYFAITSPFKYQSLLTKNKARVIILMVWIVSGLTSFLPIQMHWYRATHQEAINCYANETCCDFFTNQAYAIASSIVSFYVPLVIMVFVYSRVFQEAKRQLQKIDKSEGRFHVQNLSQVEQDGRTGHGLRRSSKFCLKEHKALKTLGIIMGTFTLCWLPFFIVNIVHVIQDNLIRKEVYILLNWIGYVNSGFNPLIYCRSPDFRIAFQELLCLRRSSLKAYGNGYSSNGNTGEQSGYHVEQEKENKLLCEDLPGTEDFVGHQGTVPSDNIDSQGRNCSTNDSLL

Cc1cc(C(=O)Nc2ccccc2C(=O)N2CCCCC2)ccc1[N+](=O)[O-]
inactive: percent of DMSO control GFP [1] 98.4% | GFP response vs DMSO [2] 103% | percent response of DMSO control [3] 86.7% | GFP response vs DMSO [4] 114% | GFP response, % of DMSO [5] 103% | vesicle binding response [6] 168% | inhibition [7] -7.08% | superoxide response (% of plate) [8] 124% | aptamer binding inhibition [9] 1% | response [10] -23.4% | inhibition [11] 19.6% | response [12] -4.47% | binding (% of control) [13] 108% | efflux inhibition (fraction of control) [14] -0.04 | inhibition [15] 8% | differentiation response [16] -8.93%
62.3%: double positive events [6]

Nc1cnn(C2OC(CO)C(O)C2O)c(=O)n1 (centres undefined)
inactive: percent of DMSO control GFP [1] 102% | GFP response vs DMSO [2] 108% | percent response of DMSO control [3] 100% | GFP response vs DMSO [4] 102% | GFP response, % of DMSO [5] 99.4% | vesicle binding response [6] 463% | inhibition [7] -13.9% | superoxide response (% of plate) [8] 99.1% | aptamer binding inhibition [9] 3% | response [10] -1.33% | inhibition [11] 1.7% | response [12] 0.15% | binding (% of control) [13] 97.7% | efflux inhibition (fraction of control) [14] 0.11 | inhibition [15] 0% | differentiation response [16] -8.55%
63.4%: double positive events [6]

O=C(CN1C(=O)c2ccccc2C1=O)Nc1cccc([N+](=O)[O-])c1
inactive: percent of DMSO control GFP [1] 103% | GFP response vs DMSO [2] 98.7% | percent response of DMSO control [3] 109% | GFP response vs DMSO [4] 100% | GFP response, % of DMSO [5] 106% | vesicle binding response [6] 130% | inhibition [7] -18.5% | superoxide response (% of plate) [8] 94.2% | aptamer binding inhibition [9] -3% | response [10] -3.16% | inhibition [11] 35% | response [12] -0.16% | binding (% of control) [13] 101% | efflux inhibition (fraction of control) [14] 0.005 | inhibition [15] 7% | differentiation response [16] -10.4%
61.2%: double positive events [6]

CCN(CC)c1ccc2cc(-c3nc(-c4ccc(OC)cc4)cs3)c(=O)oc2c1
106%: GFP response vs DMSO [17, 22]
132%: GFP response relative to DMSO ([18]; measured here: daughter cell gate response)
inactive: GFP response vs DMSO [17] 105% | GFP response relative to DMSO [18] 138%
135%: GFP response relative to DMSO ([18]; measured here: mother cell gate response)
active: GFP response vs DMSO [19] 180% | GFP response, % of DMSO [20] 160%
152%: GFP response, % of DMSO [20, 21]
103%: GFP response vs DMSO [17, 21]
149%: GFP response, % of DMSO [20, 22]

CC(C)C[C@H]1C(=O)N2CCC[C@H]2[C@]2(O)O[C@](NC(=O)[C@@H]3C=C4c5cccc6[nH]c(Br)c(c56)CC4N(C)C3)(C(C)C)C(=O)N12 (some centres undefined)
49.2%: double positive events [6]
active: efflux inhibition (fraction of control) [14] 0.58
inactive: percent of DMSO control GFP [1] 106% | GFP response vs DMSO [2] 105% | percent response of DMSO control [3] 99.7% | GFP response vs DMSO [4] 102% | GFP response, % of DMSO [5] 104% | vesicle binding response [6] 107% | inhibition [7] -7.79% | superoxide response (% of plate) [8] 97.8% | aptamer binding inhibition [9] 0% | response [10] -5.85% | inhibition [11] -3.14% | response [12] 3.49% | binding (% of control) [13] 99.8% | inhibition [15] -91% | differentiation response [16] 1.28%

Cc1cccc(C(=O)c2cccc(C)c2)c1
inactive: percent of DMSO control GFP [1] 105% | GFP response vs DMSO [2] 103% | percent response of DMSO control [3] 109% | GFP response vs DMSO [4] 105% | GFP response, % of DMSO [5] 105% | vesicle binding response [6] 45.4% | inhibition [7] 12% | superoxide response (% of plate) [8] 104% | aptamer binding inhibition [9] 0% | response [10] -8.97% | inhibition [11] -6.55% | response [12] 1.1% | binding (% of control) [13] 98.7% | efflux inhibition (fraction of control) [14] -0.17 | inhibition [15] 1% | differentiation response [16] -7.57%
56%: double positive events [6]

COCCOC(=O)C1=C(N)OC2=C(C(=O)CCC2)C1c1cccnc1 (centres undefined)
59.9%: double positive events [6]
inactive: percent of DMSO control GFP [1] 105% | GFP response vs DMSO [2] 105% | percent response of DMSO control [3] 100% | GFP response vs DMSO [4] 89.4% | GFP response, % of DMSO [5] 101% | vesicle binding response [6] 89.9% | inhibition [7] -5.64% | superoxide response (% of plate) [8] 99.2% | aptamer binding inhibition [9] 2% | response [10] -2.38% | inhibition [11] 4.01% | response [12] 0.7% | binding (% of control) [13] 99.3% | efflux inhibition (fraction of control) [14] -0.1 | inhibition [15] -4% | differentiation response [16] 7.09%

Cc1cc(O)c2/c(=N\N)c(-c3csc(C)n3)coc2c1
inactive: percent of DMSO control GFP [1] 105% | GFP response vs DMSO [2] 107% | percent response of DMSO control [3] 102% | GFP response vs DMSO [4] 106% | GFP response, % of DMSO [5] 110% | vesicle binding response [6] 96.1% | inhibition [7] 5.61% | superoxide response (% of plate) [8] 102% | aptamer binding inhibition [9] 3% | response [10] 2.22% | inhibition [11] -8.85% | response [12] -3.38% | binding (% of control) [13] 99.8% | efflux inhibition (fraction of control) [14] -0.16 | inhibition [15] 3% | differentiation response [16] -0.18%
56.7%: double positive events [6]
